From PubChem BioAssay AID651644 (National Center for Advancing Translational Sciences (NCATS), 2012)
Out of some 360,000 compounds screened, about 750 (0.21%) were called active. Roughly 2% stayed inconclusive and do not appear here. Calls follow the shape of the dose curve; as a rule, active = well fitted falling curve with a large enough effect; inconclusive = small, poorly fitted or top-dose-only effect; inactive = no such curve, though single readings can be large or run the other way. The list comes from a sample in which actives are over-represented; it also holds similar structures and randomly drawn compounds. Entries that show only a call come without a potency.

Assay: qHTS Assay for Inhibitors of the HIV-1 protein Vpr; also: nearly all actives have a fitted effect of over 50% in size
Settings: S. pombe RE007 Vpr strain, BacTiter-Glo ATP luminescence, 24 h; series mostly up to 92.2 µM
Excerpt: Human immunodeficiency virus type 1 (HIV-1), the causative agent of AIDS, contains a protein called viral protein R (Vpr) that plays an important role in the viral life cycle and the pathogenesis of HIV-1.
These Vpr specific activities include cytoplasmic-nuclear shuttling, induction of cell cycle G2 arrest and cell killing. The cytoplasmic-nuclear shuttling is believed to participate in nuclear transport of the proviral integration complex (PIC). The cell cycle G2 arrest induced by Vpr is thought to suppress human immune functions by preventing T cell clonal expansion and to provide an optimized cellular environment for maximal levels of viral replication. In addition, Vpr induces apoptosis, which may contribute to the depletion of CD4 T cells in HIV-infected patients. Since the Vpr-specific activities have been linked to such clinical manifestation of AIDS as activation of viral replication, suppression of host immune responses and depletion of CD4+ T-lymphocytes, identification of new molecular probes that can inhibit the Vpr activities could potentially provide a new approach to reduce Vpr-mediated detrimental effects in HIV-infected patients, and thus prolong patient's lives. Currently, there are no anti-Vpr drugs.
A fission yeast (Schizosaccharomyces pombe) model system for the Vpr studies has been developed which measures HIV-1 Vpr-induced cell death. This assay will be used for to screen the NIH Molecular Libraries Small Molecule Repository (MLSMR) identify small molecule HIV-1 Vpr inhibitors.
NIH Chemical Genomics Center [NCGC]
NIH Molecular Libraries Probe Centers Network [MLPCN]
Assay Submitter (PI): Richard Zhao, University of Maryland
The fission yeast RE007 strain was used, which carries a single integrated copy of HIV-1 vpr gene in the yeast chromosome. The starting culture was frozen stock 100ul of yeast RE007 in 150ml of *PMG+AL medium, Incubation in 30 degree plus 99% humidity for 18 hours. Next day dispensed 2.5ul of PMG+AL medium in each well to 1536 well white solid plate, then 23nL compound were delivered to each well using a pin tool. Check OD for overnight culture and add cell density at 0.01 for each well, incubation in 30 degree plus 99% humidity for 24 hours. After add 5 ul of *BacTiter/Glo detect reagent to each well at room temperature for 5 minutes then to red out results with Viewlux CCD camera.
Potency is read from the fitted curve at half-maximal effect.

Row | SMILES | Potency | activity change, negative = less growth
1 | O=C(COC(=O)CCCNC(=O)c1ccc(Cl)cc1)Nc1cc(Cl)ccc1Cl | inactive | 
2 | O=C(OCC(O)C(O)COC(=O)c1ccccc1)c1ccccc1 (stereo not drawn) | inactive | 
3 | Nc1nonc1-n1nnc(C(=O)N/N=C/c2ccc(Cl)cc2)c1-c1ccc2c(c1)OCO2 | inactive | 
4 | Cc1c(C(=O)NCCN(C)C)oc2ccc(S(=O)(=O)N3CCCC3)cc12 | inactive | 
5 | COc1ccc(C(=O)Nc2ccccc2C(=O)N/N=C/c2ccccc2OC)cc1 | 35.5 µM (active) | 
6 | COc1ccc(-c2csc3nc(-c4ccccc4F)oc(=O)c23)cc1OC | inactive | 
7 | CCOC(=O)C1=C(c2ccc(OC)cc2)C(=O)c2ccccc2C1=O | 20 µM (active) | 
8 | CCN(CC)S(=O)(=O)c1ccc(Cl)c(C(=O)NCCN2CCOCC2)c1 | inactive | 
9 | CC(Oc1ccc(F)cc1)C(=O)Nc1cc(S(=O)(=O)N2CCOCC2)ccc1N1CCN(C)CC1 (stereo not drawn) | inactive | 
10 | O=C(CNCc1cccs1)Nc1cc(S(=O)(=O)N2CCCC2)ccc1Cl | inactive | 
11 | CCc1nc2c(OCCOc3ccccc3)cccn2c1N(C=O)Cc1ccc(OC)cc1 | inactive | 
12 | O=C(c1ccc(Cl)c(S(=O)(=O)N2CCCCCC2)c1)N1CCN(c2ccc(O)cc2)CC1 | inactive | 
13 | Cc1ccc(S(=O)(=O)N(CC(O)CN2C(=O)NC(C)(C)C2=O)c2cccc([N+](=O)[O-])c2)cc1 (stereo not drawn) | inactive | 
14 | O=C(c1cccc(Br)c1)N1CCN(C2=NS(=O)(=O)c3ccccc32)CC1 | inactive | 
15 | Cc1ccc(S(=O)(=O)NCC(=O)N(CC(=O)NC(C)(C)C)Cc2cccs2)cc1 | inactive | 
16 | CN(C)NC(=O)C(NC(=O)c1ccc(N)cc1)C12CC3CC(CC(C3)C1)C2 (stereo not drawn) | inactive | 
17 | CC(C)CC1(C(=O)NCc2ccccn2)C=CCN1C(=O)c1ccccc1 (stereo not drawn) | inactive | 
18 | NNC(=O)C1CCCn2c1nc1sc3c(c1c2=O)CCCC3 (stereo not drawn) | inactive | 
19 | O=C(NCCc1ccccn1)c1cccnc1Oc1ccc(Cl)cc1 | inactive | 
20 | CCCOc1ccc(NC(=O)CC2C(=O)N(C)C(=S)N2Cc2ccc3c(c2)OCO3)cc1 (stereo not drawn) | inactive | 
21 | O=C(CN(CC1CCCO1)C(=O)CNS(=O)(=O)c1ccccc1)NCc1ccccc1 (stereo not drawn) | inactive | 
22 | CCCCCCCCCCCCn1ccc(=N)cc1 | 11.2 µM (active) | 
23 | CC1CCCC(C)N1C(=O)CN1CCN(c2nc(-c3ccc(F)cc3)cs2)CC1 (stereo not drawn) | inactive | 
24 | Clc1ccc(-c2nc3ccccn3c2CN2CCSCC2)cc1 | inactive | 
25 | COc1ccccc1N1CCN(S(=O)(=O)c2ccc3c(c2)NC(=O)CS3)CC1 | inactive | 
26 | COc1ccc(C2(C)NC(=O)N(CC(=O)c3ccc4c(c3)OCO4)C2=O)cc1 (stereo not drawn) | inactive | 

Row | SMILES | Potency | activity change, negative = less growth
27 | Cc1nn(C)c(C)c1S(=O)(=O)N1CCc2ccccc21 | inactive | 
28 | CCCn1cc(SCC(N)=O)c2ccccc21 | inactive | 
29 | CC(C)C(c1nnnn1C1CCCCC1)N1CCN(C(=O)c2ccco2)CC1 (stereo not drawn) | inactive | 
30 | COc1ccc(C(=O)Nc2ccccc2C(=O)N/N=C/c2ccc(O)c(OC)c2)cc1 | 7.94 µM (active) | 
31 | Cc1[nH]nc(SCC(=O)NCC(C)C)c1[N+](=O)[O-] | inactive | 
32 | CC(=O)Nc1ccc(/C=N/Nc2ccc(C(=O)c3c(C)cc4ccccn34)cc2[N+](=O)[O-])cc1 | inactive | 
33 | COc1ccc(Br)cc1CNCCc1cccc(Cl)c1 | inactive | 
34 | CCOc1ccc(CCNC(=O)CSc2cc(=O)n(C)c3ccc(Cl)cc23)cc1OCC | inactive | 
35 | Cc1cc(C)c2c(n1)sc1c(=O)n(-c3ccccc3)c(=O)[nH]c12 | inactive | 
36 | Cc1c(C(=O)OCC(=O)N(CCC#N)c2ccccc2)oc2c1ccc1ccccc12 | inactive | 
37 | Cc1cccc(C(=O)OCC(=O)NCC(C)C)c1O | inactive | 
38 | COC(=O)C1CCN(C(=O)COC(=O)c2cc(S(=O)(=O)N3CCOCC3)ccc2C)CC1 | inactive | 
39 | CC(C)(C)S(=O)N1Cc2cc(C(=O)NCCCN3CCOCC3)nc(-c3cccc(-c4cc5ccccc5o4)c3)c2[C@H]1CCO (stereo partly drawn) | inactive | 
40 | Cc1cc(C)cc(NC(=O)c2cccc(NC(=O)C3C4CC5OC(=O)C3C5C4)c2)c1 (stereo not drawn) | inactive | 
41 | Cc1ccccc1OCC(=O)NCC(=O)OCC(=O)c1ccc2ccccc2c1 | inactive | 
42 | O=C(Nc1nnc(C2COc3ccccc3O2)o1)c1ccc(F)cc1 (stereo not drawn) | inactive | 
43 | Cc1ccc(Cl)c(NC(=O)CN(C)CC(=O)Nc2ccc(F)c(F)c2F)c1Cl | inactive | 
44 | COc1ccc(C(O)C(O)(C(=O)OC(C)C)c2ccc(C)cc2)cc1 (stereo not drawn) | inactive | 
45 | CCCNC(=O)c1ccccc1NC(=O)CSCc1ccc(OC)cc1 | inactive | 
46 | CC(=O)c1ccc(N2Cc3ccccc3C2)cc1 | inactive | 
47 | Cc1ccc2nc(SC(C)C(=O)NCc3ccco3)[nH]c2c1 (stereo not drawn) | inactive | 
48 | CN(C)c1cccc(NC(=O)c2ccc(-c3ccc(F)c(F)c3)c3ccoc23)c1 |  | 5.61% [at 18.4 µM] (inactive)
49 | O=C(Nc1ccc(F)cc1)Nc1nnc([C@H]2C[C@H](O)[C@@H](CO)O2)s1 | inactive | 
50 | COC(=O)c1cc(C(=O)OC)cc(N2C(=O)CC(N3CCN(c4ccccc4)CC3)C2=O)c1 (stereo not drawn) | inactive | 
51 | CCOC(=O)c1ccc(N2C(=O)CC(N(C)Cc3ccccc3)C2=O)cc1 (stereo not drawn) | 12.6 µM (active) | 
52 | CCOc1ccc(C(C(=O)NCCOC)N(CCOC)C(=O)CCC(=O)Nc2ccccn2)cc1 (stereo not drawn) | inactive | 

Row | SMILES | Potency | activity change, negative = less growth
53 | COc1ccc(C(=O)NC2CC2)cc1OC1CCN(Cc2ccc(SC)cc2)CC1 | inactive | 
54 | CC(C)CN(C(=O)CN1CCN(S(=O)(=O)c2ccccc2)CC1)c1c(N)n(CC(C)C)c(=O)[nH]c1=O | inactive | 
55 | CCC1Nc2ncnc(N3CCN(c4ccccc4)CC3)c2N(Cc2ccc(Cl)cc2)C1=O (stereo not drawn) | inactive | 
56 | CCN(C(=O)COC(=O)/C=C/c1nc2ccccc2s1)C1CCS(=O)(=O)C1 (stereo not drawn) | inactive | 
57 | COCCCNC(=O)C1CCN(c2ccc(N3CCOCC3)nn2)CC1 | inactive | 
58 | COc1ccccc1C(=O)NCc1nnc(SC(C)C(=O)Nc2nccs2)n1C (stereo not drawn) | inactive | 
59 | CC(C)NC(=O)CSc1ccccc1C(=O)NCc1ccc2c(c1)OCO2 | inactive | 
60 | O=C(CN1CCN(c2ncccn2)CC1)Nc1ccccc1C(F)(F)F | inactive | 
61 | O=P(c1ccc2c(c1)OCCO2)(N1CCOCC1)N1CCOCC1 | inactive | 
62 | O=C(CN1CCc2cc3c(cc2C1)OCCCO3)Nc1ccccc1 | inactive | 
63 | O=c1[nH][nH]c2c1[C@H](c1ccc(Cl)cc1)O[C@H](CCc1ccccc1)C2 | inactive | 
64 | CC(C)OC(=O)c1ccc(NCc2cc(O)ccc2O)cc1Cl | 28.2 µM (active) | 
65 | O=C1NC(=O)N(c2ccccc2)C(=O)/C1=C/c1ccc([N+](=O)[O-])s1 | 28.2 µM (active) | 
66 | CC1(C(=O)NS(=O)(=O)c2ccc3ccccc3c2)CCN1C(=O)C1(c2ccc(Cl)cc2)CCC1 (stereo not drawn) | inactive | 
67 | O=C(CCN1CCc2ccccc2C(O)(c2ccccc2)C1)c1ccc2c(c1)OCCO2 (stereo not drawn) | 5.62 µM (active) | 
68 | Cc1cccc(N2CCN(Cc3nc(C4CC4)no3)CC2)n1 | inactive | 
69 | O=C(Nc1cccc2ccccc12)NC1CC1 | inactive | 
70 | CCc1cccc(C)c1NS(=O)(=O)c1cc(Br)cnc1N | inactive | 
71 | Cn1cnnc1SCC(=O)NNC(=O)COc1ccc(Br)cc1 | inactive | 
72 | COc1cc(/C=N/O)cc(Br)c1OCc1cccc(Cl)c1 | 10 µM (active) | 
73 | COc1cccc(NCCC(=O)c2cccc([N+](=O)[O-])c2)c1 | inactive | 
74 | FC(F)(F)C1CCCN(c2nsc3ccccc23)C1 (stereo not drawn) | 8.91 µM (active) | 
75 | Cc1ccc(NC(=O)[C@H](Cc2ccccc2)NC(=O)C2CCNCC2)cc1 | inactive | 
76 | Cc1ccc(NC(=O)C2CCC(C(C)(C)C)CC2)cc1S(=O)(=O)N1CCOCC1 (stereo not drawn) | inactive | 
77 | O=C(N/C(=C/c1ccc(Cl)cc1)C(=O)N1CCCCC1)c1ccco1 | inactive | 
78 | CCOc1ncccc1C(=O)Nc1ccc2c(c1)OCCO2 | inactive | 

Row | SMILES | Potency | activity change, negative = less growth
79 | Cn1c(=O)cc(OCCCC(=O)N2CCN(c3ccccn3)CC2)c2ccccc21 | inactive | 
80 | COc1ccc(CCN2C(=O)CC(N3CCC(C(N)=O)CC3)C2=O)cc1OC (stereo not drawn) | inactive | 
81 | CC(C)(C)C(=O)Nc1ccc(C(=O)N/N=C/c2ccccc2OC(=O)c2ccc(Cl)cc2Cl)cc1 | inactive | 
82 | CCc1noc(C)c1C(=O)OCC(=O)c1ccc(NC(=O)CC(C)C)cc1 | inactive | 
83 | COc1ccc(CN2C(=O)C(CC(=O)NCc3cccc4ccccc34)CC(C(=O)N3CCOCC3)=C2C)cc1 (stereo not drawn) | inactive | 
84 | CCOC(=O)c1ccc(N2C(=O)CC(Sc3nc(O)c(CC)c(=O)[nH]3)C2=O)cc1 (stereo not drawn) | inactive | 
85 | O=C(COc1ccccc1Cl)Nc1ccccc1C(=O)NC1CC1 | inactive | 
86 | COc1ccc(N2C(=O)CC(N3CCC(C(N)=O)CC3)C2=O)cc1 (stereo not drawn) | 25.1 µM (active) | 
87 | COc1cc(/C=N/NC(=O)Nc2ccccc2)ccc1OCCOc1ccccc1C | inactive | 
88 | O=C(CC1OC(=O)c2ccccc21)NC1CCCCC1 (stereo not drawn) | inactive | 
89 | O=C(O)COc1ccc(/C=N/O)cc1Br | inactive | 
90 | COC(=O)[C@@H]1C[C@@]2(O)[C@H](O)[C@H](O)[C@H](O)C[C@H]2N1Cc1ccc(C)s1 | inactive | 
91 | Cc1ccc(CN(Cc2cccnc2)C(=S)Nc2cc(Cl)ccc2C)cc1 | inactive | 
92 | O=[N+]([O-])c1ncc(Br)cc1Nc1ccccc1 | inactive | 
93 | CC1(C)CC[C@]2(C(=O)O)CC[C@]3(C)C(=CCC4[C@@]5(C)CC[C@H](O)C(C)(C)C5[C@H](O)C[C@]43C)[C@@H]2C1 (stereo partly drawn) | inactive | 
94 | O=C(CP(=O)(c1ccccc1)c1ccccc1)N1CCOCC1 | inactive | 
95 | CC1CCc2c(sc3nc4n(c(=O)c23)CCS4)C1 (stereo not drawn) | 12.6 µM (active) | 
96 | CC1Cc2ccccc2N1C(=O)c1cc2sccc2n1Cc1ccccc1 (stereo not drawn) | inactive | 
97 | COC(=O)/C=C\C(=O)Nc1cccc([N+](=O)[O-])c1 | 7.94 µM (active) | 
98 | CCc1ccc2oc(-c3ccc(N)cc3)nc2c1 | 11.2 µM (active) | 
99 | CCOC(=O)c1ccc(-n2c(C)nc3c(cnn3-c3ccccc3C)c2=O)cc1 | inactive | 
100 | CCCCCCCCc1c(O)nc(-n2[nH]c(C)c(CCO)c2=O)[nH]c1=O | inactive | 
101 | NNc1cccc(C=Cc2ccccc2)cc1=O | 28.2 µM (active) | 
102 | Cc1ccc(S(=O)Cc2ccc(C(=O)N3CCN(C4CCCCC4)CC3)o2)cc1 (stereo not drawn) | inactive | 
103 | Cc1[nH]c(C)c(S(=O)(=O)N2CCC(C)CC2)c1C(=O)N1CCCC1 | inactive | 
